Assay results reported in article PMC5540273 (PLoS ONE, 2017).

Columns and labels:
Conditions in all cases: concentration: 1 μM, replicates: in singlicate; n = 1
MRCKB = test system: T1, MRCKB
T1 construct: gene CDC42BPB

MST1R = test system: MST1R
MST1 = test system: T2, MST1
T2 construct: gene STK4

MST2 = test system: T3, MST2
T3 construct: gene STK3

MST3 = test system: T4, MST3
T4 construct: gene STK24

MST4 = test system: MST4
MTOR = test system: MTOR
MUSK = test system: MUSK
MYLK2 = test system: MYLK2
MYLK4 = test system: MYLK4
MYLK = test system: MYLK
MYO3A = test system: MYO3A
MYO3B = test system: MYO3B
NDR1 = test system: T5, NDR1
T5 construct: gene STK38

NDR2 = test system: NDR2
NEK10 = test system: NEK10
NEK11 = test system: NEK11
NEK1 = test system: NEK1
NEK2 = test system: NEK2
NEK3 = test system: NEK3
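Note: KINOMEscan kinase panel screen.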

SMILES	%Inh (MRCKB) [%]	%Inh (MST1R) [%]	%Inh (MST1) [%]	%Inh (MST2) [%]	%Inh (MST3) [%]	%Inh (MST4) [%]	%Inh (MTOR) [%]	%Inh (MUSK) [%]	%Inh (MYLK2) [%]	%Inh (MYLK4) [%]	%Inh (MYLK) [%]	%Inh (MYO3A) [%]	%Inh (MYO3B) [%]	%Inh (NDR1) [%]	%Inh (NDR2) [%]	%Inh (NEK10) [%]	%Inh (NEK11) [%]	%Inh (NEK1) [%]	%Inh (NEK2) [%]	%Inh (NEK3) [%]
Cc1cccc(-c2nc(Nc3ccc4c(cnn4C)c3)c3ccccc3n2)n1 [GW876731]	34	0	0	0	0	9	0	2	0	33	0	0	0	17	68	0	46	0	14	0
CCCNC(=O)Nc1ccc(Oc2ncnc3ccn(C)c23)cc1	0	12	0	0	4	0	8	0	11	21	0	0	40	3	0	0	0	0	0	33
Nc1nc(-c2ccccc2F)c(-c2ccnc3ccccc23)s1 [GW560459]	0	33	8	0	7	0	21	0	8	1	11	20	0	16	0	3	0	7	0	1
FC(F)(F)c1ccc(-c2ncn(CCCN3CCOCC3)c2-c2ccncc2)cc1 [SB-217780]	6	28	28	59	35	0	12	0	0	4	4	0	0	3	0	4	0	0	0	9
COC(=O)c1c(-c2ccccc2)c2cc(Br)ccc2c(=O)n1Cc1ccc(NC(=O)CCC(=O)O)cc1	0	43	12	27	7	0	32	0	0	1	29	100	0	0	0	0	0	0	0	13
CCC(=O)c1c(-c2ccccc2)c2cc(Cl)ccc2c(=O)n1Cc1cc(S(C)(=O)=O)n(CCC(C)(C)O)n1	0	36	21	10	0	0	0	17	5	2	5	0	0	2	1	0	0	0	4	0
COc1ccc(Nc2nccc(N3CCC(NS(=O)(=O)c4ccc(NC(C)=O)cc4)C3)n2)cc1 (centres unmarked) [GSK1379729]	15	25	7	0	0	9	43	18	29	1	15	8	2	10	0	0	1	0	8	7
CN1C(=O)C(Nc2ccccc2)=C(c2ccccc2)C1=O [SB-300079]	0	0	0	0	0	0	26	0	5	28	0	0	0	39	0	7	4	0	0	21
COc1cc(Nc2nccc(N3CCC(NC(=O)C(C)c4ccc(Cl)cc4)C3)n2)cc(OC)c1OC (centres unmarked) [GSK1379757]	0	37	8	5	0	0	36	0	0	0	8	20	0	26	0	0	12	8	0	19
CCC(=O)c1c(-c2ccccc2)c2cc(Cl)ccc2c(=O)n1Cc1ccc(C(=O)O)cc1	0	6	0	0	0	0	0	0	0	0	0	0	3	0	0	0	0	0	0	22
O=C(Nc1n[nH]c2nc(-c3ccccc3)c(Cl)cc12)C1CC1 [SB-734909]	6	0	12	50	0	37	19	19	93.2	33	37	0	12	8	0	0	11	0	0	33
CCS(=O)c1ccc(-c2coc3ccc(-c4nnc(C)o4)cc23)cc1 (centres unmarked)	0	15	33	0	17	0	2	0	5	4	0	0	3	0	0	5	0	0	0	1
COc1ccc(-c2coc3ccc(-c4nnc(SCc5cccc(C#N)c5)o4)cc23)cc1	0	33	15	13	25	0	0	18	7	0	6	20	49	7	0	0	0	0	5	7
COc1cc2ncn(-c3cc(OCc4ccncc4)c(C(N)=O)s3)c2cc1OC [GSK336313]	0	34	0	0	0	0	28	93.6	21	36	44	10	0	0	0	0	0	31	10	0
Cl.NS(=O)(=O)c1cccc(Nc2cc(-c3ccc(F)cc3)n[nH]2)c1 [GW824645]	0	0	29	14	0	9	39	0	9	12	0	0	0	47	5	8	0	0	0	14
Cc1c(Cn2c(C)nn3c(=O)cc(N4CCO[C@H](C)C4)nc23)cccc1C(F)(F)F [GSK2373690]	0	41	2	7	0	0	57	28	2	99.8	12	0	0	6	0	6	0	0	24	2
